This is an account of results in PubChem BioAssay AID2284381 (EPA ToxCast).

SMILES strings stand for the structures. Inconclusive results are not listed. Active and inactive are the calls of the source. Rule for the calls: active = hit-call score of the fitted dose curve at least 0.9, where 1 is the maximum; inconclusive = response in the unintended direction; inactive = score below 0.9.

This assay relates to Japanese medaka Retinoid X Receptor beta (RXRb), gene 100125505. Nature of the assay: ATG_jmRXRb_EcoTox2: Attagene TRANS-FACTORIAL EcoTox-2 HepG2 Assay for Japanese medaka Retinoid X Receptor beta (RXRb). The method, then: ATG_EcoTox2 is a cell-based, multiplexed assay created by modifying the existing Attagene TRANS-FACTORIAL system to include a panel of nuclear receptors from some or all the following species: human (Homo sapiens), african clawed frog (Xenopus laevis), rainbow trout (Oncorhynchus mykiss), japanese medaka (Oryzias latipes), and zebrafish (Danio rerio). The ECOTOX2-FACTORIAL format uses HepG2, a human liver cell line, with measurements taken at 24 hours after chemical dosing in a 24-well plate. ATG_jmRXRb_EcoTox2 is one of 29 assay components calculated in the ATG_EcoTox2 assay. It is designed to make measurements of mRNA induction, a form of inducible reporter, as detected with fluorescence intensity signals by Reverse transcription polymerase chain reaction (RT-PCR) and Capillary electrophoresis technology.The assay endpoint ATG_jmRXRb_EcoTox2 was analyzed in the positive analysis fitting direction relative to DMSO as the negative control and baseline of activity. Using a type of inducible reporter, measures of mRNA for gain-of-signal activity can be used to understand the reporter gene at the transcription factor-level as they relate to the gene RXRb. Furthermore, this assay endpoint can be referred to as a primary readout, because this assay has produced multiple assay endpoints where this one serves a reporter gene function. […]
Human liver HepG2 cells are transiently transfected with multiple reporter transcription units (MRTUs) in 6-well plates using FuGene 6 reagent (Roche; 3 ml FuGene/1 mg DNA). […] A major difference between the CIS and TRANS system is that in CIS activities of endogenous TFs are measured, whereas the TRANS assay evaluates changes in activities of exogenous, chimeric NR-Gal4 proteins. […] The fragments were purified using Qiaquick PCR columns (Qiagen), analyzed on an ABI 3130xL genetic analyzer (Applied Biosystems) with peak positions identified by using a set of X-rhodamine (ROX)-labeled MapMarker1000 molecular weight standards (BioVentures). […]
On to `[Cl][Sn]([c]1ccccc1)([c]1ccccc1)[c]1ccccc1`, for which the AC50 (as a rule, the concentration giving half of the maximal activity seen) is 0.171 µM (active).

Turning to `O=C(O)C(F)(F)C(F)(F)C(F)(F)C(F)(F)C(F)(F)C(F)(F)C(F)(F)F`, the half-maximal activity concentration (AC50) was 31.4 µM (active).

Consider `CCCCOCN(C(=O)CCl)c1c(CC)cccc1CC`, for which the AC50 is 50 µM (active).
